# Laboratory results published in article PMC7862700, “An all-to-all approach to the identification of sequence-specific readers for epigenetic DNA modifications on cytosine”.
# Experiments:
# Assay in all cases: DAPPL (digital affinity profiling via proximity ligation, sequencing); 10 mM Tris-HCl pH 7.5, 50 mM NaCl, 1 mM DTT, 4% glycerol, room temperature, 30 min; GST-TFs on glutathione beads, 16-mer random dsDNA library, 0.1% formaldehyde crosslink after washing; high values mean tight binding
# [1] = molecular target: T1, FLI1 (Homo sapiens, UniProt Q01543 1-452); conditions: protein: recombinant; tags: N-terminal GST; dsDNA, one strand shown
# T1 sequence: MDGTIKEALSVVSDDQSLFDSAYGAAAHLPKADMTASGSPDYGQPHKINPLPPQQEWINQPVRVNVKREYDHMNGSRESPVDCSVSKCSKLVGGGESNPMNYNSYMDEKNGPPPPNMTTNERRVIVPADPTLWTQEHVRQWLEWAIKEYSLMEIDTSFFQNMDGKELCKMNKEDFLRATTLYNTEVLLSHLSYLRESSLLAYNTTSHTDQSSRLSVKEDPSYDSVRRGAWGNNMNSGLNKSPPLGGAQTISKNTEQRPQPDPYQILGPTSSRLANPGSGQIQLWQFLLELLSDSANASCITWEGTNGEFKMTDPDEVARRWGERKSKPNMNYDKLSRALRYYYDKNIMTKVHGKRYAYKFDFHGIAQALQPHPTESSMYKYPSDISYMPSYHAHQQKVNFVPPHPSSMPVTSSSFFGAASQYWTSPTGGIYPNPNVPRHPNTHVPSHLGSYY
# Summary of the method: (§1)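 In yeast, human transcription factors were expressed with a GST fusion, then pulled down on glutathione beads and given DNA barcodes. Pooled with a tag-only sample, they were exposed to 200 nmole of a 16-mer random double-stranded DNA library (Tris/NaCl/DTT/glycerol buffer, room temperature, 30 min), washed, crosslinked with 0.1% formaldehyde, proximity-ligated using BsaI/T4 ligase for 1 h at 37 °C, PCR-amplified and read on an Illumina NextSeq500. Each hexamer's frequency of reads for a factor, divided by the matching frequency for the tag-only sample, gives the binding signal.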
# [2] = molecular target: T2, ELK1 (Homo sapiens, UniProt P19419 1-428); conditions: protein: recombinant; tags: N-terminal GST; dsDNA, one strand shown
# T2 sequence: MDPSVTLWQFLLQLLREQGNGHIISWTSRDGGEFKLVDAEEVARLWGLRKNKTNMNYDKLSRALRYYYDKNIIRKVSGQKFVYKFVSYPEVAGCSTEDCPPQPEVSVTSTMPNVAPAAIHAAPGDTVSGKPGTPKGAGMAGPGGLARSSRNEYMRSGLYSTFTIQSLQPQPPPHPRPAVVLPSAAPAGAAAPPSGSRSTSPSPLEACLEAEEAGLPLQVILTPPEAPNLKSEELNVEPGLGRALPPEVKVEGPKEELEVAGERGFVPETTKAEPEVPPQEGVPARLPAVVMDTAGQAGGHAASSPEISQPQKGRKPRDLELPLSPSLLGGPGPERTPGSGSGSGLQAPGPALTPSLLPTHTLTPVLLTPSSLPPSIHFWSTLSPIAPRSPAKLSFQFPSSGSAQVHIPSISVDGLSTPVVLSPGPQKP
# Summary of the method: as §1
# [3] = molecular target: T3, GABPA (Homo sapiens, UniProt Q06546 1-454); conditions: protein: recombinant; tags: N-terminal GST; dsDNA, one strand shown
# T3 sequence: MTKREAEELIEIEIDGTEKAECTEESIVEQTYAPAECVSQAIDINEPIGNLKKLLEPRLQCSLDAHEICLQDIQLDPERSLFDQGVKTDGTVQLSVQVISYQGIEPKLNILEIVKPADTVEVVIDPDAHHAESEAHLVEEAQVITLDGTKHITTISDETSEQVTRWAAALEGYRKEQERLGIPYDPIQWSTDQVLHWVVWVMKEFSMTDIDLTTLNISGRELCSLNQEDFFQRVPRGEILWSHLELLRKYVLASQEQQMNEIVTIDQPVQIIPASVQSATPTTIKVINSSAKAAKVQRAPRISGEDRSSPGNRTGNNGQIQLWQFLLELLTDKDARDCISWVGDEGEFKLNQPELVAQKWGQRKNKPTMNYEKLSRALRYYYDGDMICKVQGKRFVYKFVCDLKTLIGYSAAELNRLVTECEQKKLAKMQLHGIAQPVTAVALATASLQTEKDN
# Summary of the method: as §1
# [4] = molecular target: T4, ERG (Homo sapiens, UniProt P11308 1-479); conditions: protein: recombinant; tags: N-terminal GST; dsDNA, one strand shown
# T4 sequence: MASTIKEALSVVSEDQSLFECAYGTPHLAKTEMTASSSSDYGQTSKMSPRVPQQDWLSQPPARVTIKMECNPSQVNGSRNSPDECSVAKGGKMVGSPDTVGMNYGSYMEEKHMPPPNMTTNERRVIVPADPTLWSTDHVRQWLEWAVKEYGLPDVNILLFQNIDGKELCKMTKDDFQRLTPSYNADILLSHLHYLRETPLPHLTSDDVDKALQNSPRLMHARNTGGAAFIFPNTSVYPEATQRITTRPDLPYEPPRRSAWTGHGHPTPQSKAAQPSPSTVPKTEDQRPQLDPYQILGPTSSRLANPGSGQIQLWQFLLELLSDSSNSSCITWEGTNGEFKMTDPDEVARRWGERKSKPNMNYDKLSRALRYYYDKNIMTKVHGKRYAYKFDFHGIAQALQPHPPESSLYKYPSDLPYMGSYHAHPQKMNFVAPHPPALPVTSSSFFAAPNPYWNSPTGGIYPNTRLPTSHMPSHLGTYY
# Summary of the method: as §1
# [5] = molecular target: ELF1 (Homo sapiens, UniProt P32519 1-619); conditions: protein: recombinant; tags: N-terminal GST; dsDNA, one strand shown
# Summary of the method: as §1
# [6] = molecular target: T5, EHF (Homo sapiens, UniProt Q9NZC4 1-300); conditions: protein: recombinant; tags: N-terminal GST; dsDNA, one strand shown
# T5 sequence: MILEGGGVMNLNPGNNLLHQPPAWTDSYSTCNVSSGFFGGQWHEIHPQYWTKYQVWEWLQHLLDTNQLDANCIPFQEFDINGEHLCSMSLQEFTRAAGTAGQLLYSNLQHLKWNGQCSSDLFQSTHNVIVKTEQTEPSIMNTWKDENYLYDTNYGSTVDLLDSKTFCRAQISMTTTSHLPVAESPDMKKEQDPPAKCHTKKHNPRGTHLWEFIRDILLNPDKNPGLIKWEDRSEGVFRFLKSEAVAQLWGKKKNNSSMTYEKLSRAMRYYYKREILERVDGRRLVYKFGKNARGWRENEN
# Summary of the method: as §1
# [7] = molecular target: SPI1 (Homo sapiens, UniProt P17947 1-270); conditions: protein: recombinant; tags: N-terminal GST; dsDNA, one strand shown
# Summary of the method: as §1
# [8] = molecular target: SPIB (Homo sapiens, UniProt Q01892 1-262); conditions: protein: recombinant; tags: N-terminal GST; dsDNA, one strand shown
# Summary of the method: as §1
# [9] = molecular target: T6, ELK3 (Homo sapiens, UniProt P41970 1-407); conditions: protein: recombinant; tags: N-terminal GST; dsDNA, one strand shown
# T6 sequence: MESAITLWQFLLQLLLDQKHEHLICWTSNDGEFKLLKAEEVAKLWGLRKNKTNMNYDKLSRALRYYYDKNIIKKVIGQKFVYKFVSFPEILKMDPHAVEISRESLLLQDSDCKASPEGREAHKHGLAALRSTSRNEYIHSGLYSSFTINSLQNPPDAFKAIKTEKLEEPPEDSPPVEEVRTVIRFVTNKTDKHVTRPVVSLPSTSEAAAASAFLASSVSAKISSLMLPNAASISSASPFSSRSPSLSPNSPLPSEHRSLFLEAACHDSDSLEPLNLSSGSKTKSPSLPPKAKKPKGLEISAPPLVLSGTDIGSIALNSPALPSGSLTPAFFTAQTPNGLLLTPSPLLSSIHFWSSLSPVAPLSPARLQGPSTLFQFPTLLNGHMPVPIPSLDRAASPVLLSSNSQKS
# Summary of the method: as §1
# [10] = molecular target: T7, FEV (Homo sapiens, UniProt Q99581 1-238); conditions: protein: recombinant; tags: N-terminal GST; dsDNA, one strand shown
# T7 sequence: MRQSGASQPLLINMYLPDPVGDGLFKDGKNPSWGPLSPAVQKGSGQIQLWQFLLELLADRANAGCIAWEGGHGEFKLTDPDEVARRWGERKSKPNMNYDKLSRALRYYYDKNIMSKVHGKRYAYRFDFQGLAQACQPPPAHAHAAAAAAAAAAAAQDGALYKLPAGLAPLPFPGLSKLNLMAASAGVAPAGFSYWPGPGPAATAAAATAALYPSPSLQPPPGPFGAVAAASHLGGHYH
# Summary of the method: as §1
# [11] = molecular target: ETV5 (Homo sapiens, UniProt P41161 1-510); conditions: protein: recombinant; tags: N-terminal GST; dsDNA, one strand shown
# Summary of the method: as §1
# [12] = molecular target: HSF1 (Homo sapiens, UniProt Q00613 1-529); conditions: protein: recombinant; tags: N-terminal GST; chain copies: 3; dsDNA, one strand shown
# Summary of the method: as §1
# [13] = molecular target: T8, SPIC (Homo sapiens, UniProt Q8N5J4 1-248); conditions: protein: recombinant; tags: N-terminal GST; dsDNA, one strand shown
# T8 sequence: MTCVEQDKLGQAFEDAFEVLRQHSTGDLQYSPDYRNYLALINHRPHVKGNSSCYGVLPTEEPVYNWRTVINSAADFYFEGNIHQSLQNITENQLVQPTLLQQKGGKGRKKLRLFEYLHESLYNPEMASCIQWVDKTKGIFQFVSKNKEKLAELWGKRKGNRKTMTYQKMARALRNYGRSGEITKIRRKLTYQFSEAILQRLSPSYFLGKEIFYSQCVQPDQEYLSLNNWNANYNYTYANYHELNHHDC
# Summary of the method: as §1
# [14] = molecular target: ELF4 (Homo sapiens, UniProt Q99607 1-663); conditions: protein: recombinant; tags: N-terminal GST; dsDNA, one strand shown
# Summary of the method: as §1
# [15] = molecular target: T9, ELK4 (Homo sapiens, UniProt P28324-2 1-405); conditions: protein: recombinant; tags: N-terminal GST; dsDNA, one strand shown
# T9 sequence: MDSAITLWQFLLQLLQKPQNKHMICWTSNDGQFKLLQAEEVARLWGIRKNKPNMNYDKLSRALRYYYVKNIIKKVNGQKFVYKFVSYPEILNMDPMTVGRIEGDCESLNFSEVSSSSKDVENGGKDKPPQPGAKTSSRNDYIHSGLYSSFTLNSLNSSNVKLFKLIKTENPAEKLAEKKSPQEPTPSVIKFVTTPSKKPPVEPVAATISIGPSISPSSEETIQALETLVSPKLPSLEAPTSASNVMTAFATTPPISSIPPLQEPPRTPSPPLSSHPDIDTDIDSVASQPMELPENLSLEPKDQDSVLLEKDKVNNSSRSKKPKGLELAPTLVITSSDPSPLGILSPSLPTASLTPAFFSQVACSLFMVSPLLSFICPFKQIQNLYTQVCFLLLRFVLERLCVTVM
# Summary of the method: as §1
# [16] = molecular target: T10, ETV2 (Homo sapiens, UniProt O00321 1-342); conditions: protein: recombinant; tags: N-terminal GST; dsDNA, one strand shown
# T10 sequence: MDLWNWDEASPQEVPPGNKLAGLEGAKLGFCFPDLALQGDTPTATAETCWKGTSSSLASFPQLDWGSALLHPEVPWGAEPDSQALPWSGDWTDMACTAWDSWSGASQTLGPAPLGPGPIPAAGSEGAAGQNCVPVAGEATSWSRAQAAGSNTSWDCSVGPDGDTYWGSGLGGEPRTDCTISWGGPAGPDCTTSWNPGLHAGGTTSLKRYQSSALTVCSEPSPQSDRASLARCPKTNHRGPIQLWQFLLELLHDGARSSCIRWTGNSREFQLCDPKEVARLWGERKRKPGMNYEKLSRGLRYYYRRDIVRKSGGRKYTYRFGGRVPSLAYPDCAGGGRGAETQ
# Summary of the method: as §1
# [17] = molecular target: T11, ELF3 (Homo sapiens, UniProt P78545 1-371); conditions: protein: recombinant; tags: N-terminal GST; dsDNA, one strand shown
# T11 sequence: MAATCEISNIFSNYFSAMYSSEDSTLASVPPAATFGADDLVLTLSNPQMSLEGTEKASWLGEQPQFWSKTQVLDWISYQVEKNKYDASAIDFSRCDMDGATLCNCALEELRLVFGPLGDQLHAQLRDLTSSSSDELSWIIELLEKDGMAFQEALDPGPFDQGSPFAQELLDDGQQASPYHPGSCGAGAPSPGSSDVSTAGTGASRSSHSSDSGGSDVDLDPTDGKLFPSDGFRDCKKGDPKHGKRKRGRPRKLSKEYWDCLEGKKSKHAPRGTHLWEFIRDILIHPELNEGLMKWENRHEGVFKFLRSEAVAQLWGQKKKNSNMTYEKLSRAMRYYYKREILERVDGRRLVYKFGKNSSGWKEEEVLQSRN
# Summary of the method: as §1
# [18] = molecular target: ETV1 (Homo sapiens, UniProt P50549 1-477); conditions: protein: recombinant; tags: N-terminal GST; dsDNA, one strand shown
# Summary of the method: as §1
# Sequence of SPIB (Q01892 whole entry): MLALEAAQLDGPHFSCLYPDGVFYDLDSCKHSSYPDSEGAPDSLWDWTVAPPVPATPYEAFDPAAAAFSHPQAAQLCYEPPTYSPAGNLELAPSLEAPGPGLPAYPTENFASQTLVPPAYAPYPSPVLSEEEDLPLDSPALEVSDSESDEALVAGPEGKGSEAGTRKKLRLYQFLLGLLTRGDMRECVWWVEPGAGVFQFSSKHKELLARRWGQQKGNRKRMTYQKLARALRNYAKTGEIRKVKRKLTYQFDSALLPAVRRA
# Sequence of ELF4 (Q99607 whole entry): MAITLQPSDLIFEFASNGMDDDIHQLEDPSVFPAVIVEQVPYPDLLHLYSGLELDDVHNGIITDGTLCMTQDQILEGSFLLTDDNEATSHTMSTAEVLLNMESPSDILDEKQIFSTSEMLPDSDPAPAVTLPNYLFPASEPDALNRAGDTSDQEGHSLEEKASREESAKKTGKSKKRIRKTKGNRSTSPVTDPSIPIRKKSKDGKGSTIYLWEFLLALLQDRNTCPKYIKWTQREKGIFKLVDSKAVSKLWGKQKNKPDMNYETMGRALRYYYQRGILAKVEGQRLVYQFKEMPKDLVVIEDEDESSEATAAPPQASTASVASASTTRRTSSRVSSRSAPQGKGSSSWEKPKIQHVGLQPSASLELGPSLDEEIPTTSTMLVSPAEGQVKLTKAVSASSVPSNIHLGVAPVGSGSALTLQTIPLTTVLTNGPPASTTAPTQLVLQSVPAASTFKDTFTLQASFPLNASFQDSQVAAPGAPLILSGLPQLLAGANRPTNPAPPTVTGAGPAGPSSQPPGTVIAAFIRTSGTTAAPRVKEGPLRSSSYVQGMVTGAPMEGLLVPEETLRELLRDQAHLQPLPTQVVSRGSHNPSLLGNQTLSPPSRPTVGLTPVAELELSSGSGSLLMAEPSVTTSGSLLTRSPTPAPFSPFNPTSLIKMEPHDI
# Sequence of HSF1 (Q00613 whole entry): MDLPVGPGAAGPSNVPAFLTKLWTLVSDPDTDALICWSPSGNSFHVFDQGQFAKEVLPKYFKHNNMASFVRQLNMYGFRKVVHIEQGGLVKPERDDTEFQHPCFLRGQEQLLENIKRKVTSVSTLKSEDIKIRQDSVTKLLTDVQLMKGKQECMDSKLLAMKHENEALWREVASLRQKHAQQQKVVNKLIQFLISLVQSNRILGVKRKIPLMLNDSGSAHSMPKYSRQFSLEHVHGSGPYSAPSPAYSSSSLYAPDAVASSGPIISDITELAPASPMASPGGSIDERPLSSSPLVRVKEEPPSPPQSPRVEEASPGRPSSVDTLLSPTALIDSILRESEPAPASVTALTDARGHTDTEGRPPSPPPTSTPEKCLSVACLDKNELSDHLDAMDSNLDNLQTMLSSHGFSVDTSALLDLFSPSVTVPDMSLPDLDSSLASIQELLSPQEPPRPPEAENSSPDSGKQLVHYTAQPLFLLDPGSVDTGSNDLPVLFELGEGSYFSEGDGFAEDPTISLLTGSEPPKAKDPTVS
# Sequence of ETV1 (P50549 whole entry): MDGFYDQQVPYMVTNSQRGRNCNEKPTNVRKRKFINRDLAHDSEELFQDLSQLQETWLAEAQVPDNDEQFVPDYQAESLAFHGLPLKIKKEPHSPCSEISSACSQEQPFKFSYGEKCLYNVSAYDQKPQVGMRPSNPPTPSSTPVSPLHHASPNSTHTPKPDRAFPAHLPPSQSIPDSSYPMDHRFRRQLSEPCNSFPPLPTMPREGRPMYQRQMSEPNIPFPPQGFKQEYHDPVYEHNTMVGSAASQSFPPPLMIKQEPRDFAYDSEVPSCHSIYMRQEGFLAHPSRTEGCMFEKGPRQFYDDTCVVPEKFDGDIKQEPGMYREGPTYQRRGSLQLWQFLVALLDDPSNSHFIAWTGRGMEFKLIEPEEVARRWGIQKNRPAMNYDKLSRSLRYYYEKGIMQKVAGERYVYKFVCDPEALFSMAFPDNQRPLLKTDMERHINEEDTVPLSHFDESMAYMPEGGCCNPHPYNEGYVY
# Sequence of ELF1 (P32519 whole entry): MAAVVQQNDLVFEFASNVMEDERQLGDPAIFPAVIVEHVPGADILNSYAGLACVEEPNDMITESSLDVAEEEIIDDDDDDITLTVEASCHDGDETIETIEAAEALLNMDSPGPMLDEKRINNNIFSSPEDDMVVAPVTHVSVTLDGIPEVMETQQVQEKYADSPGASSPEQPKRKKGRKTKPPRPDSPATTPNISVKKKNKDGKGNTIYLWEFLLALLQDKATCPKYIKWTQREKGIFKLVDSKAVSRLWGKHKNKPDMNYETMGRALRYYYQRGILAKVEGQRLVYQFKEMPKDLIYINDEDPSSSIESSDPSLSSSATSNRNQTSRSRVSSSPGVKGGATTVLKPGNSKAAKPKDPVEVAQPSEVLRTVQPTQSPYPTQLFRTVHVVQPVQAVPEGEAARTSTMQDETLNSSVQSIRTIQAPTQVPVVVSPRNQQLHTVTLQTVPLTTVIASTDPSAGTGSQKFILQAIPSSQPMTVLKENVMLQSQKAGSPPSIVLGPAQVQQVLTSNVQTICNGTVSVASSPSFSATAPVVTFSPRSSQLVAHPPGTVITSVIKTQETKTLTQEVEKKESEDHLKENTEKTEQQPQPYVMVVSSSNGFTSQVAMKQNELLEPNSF
# Sequence of ETV5 (P41161 whole entry): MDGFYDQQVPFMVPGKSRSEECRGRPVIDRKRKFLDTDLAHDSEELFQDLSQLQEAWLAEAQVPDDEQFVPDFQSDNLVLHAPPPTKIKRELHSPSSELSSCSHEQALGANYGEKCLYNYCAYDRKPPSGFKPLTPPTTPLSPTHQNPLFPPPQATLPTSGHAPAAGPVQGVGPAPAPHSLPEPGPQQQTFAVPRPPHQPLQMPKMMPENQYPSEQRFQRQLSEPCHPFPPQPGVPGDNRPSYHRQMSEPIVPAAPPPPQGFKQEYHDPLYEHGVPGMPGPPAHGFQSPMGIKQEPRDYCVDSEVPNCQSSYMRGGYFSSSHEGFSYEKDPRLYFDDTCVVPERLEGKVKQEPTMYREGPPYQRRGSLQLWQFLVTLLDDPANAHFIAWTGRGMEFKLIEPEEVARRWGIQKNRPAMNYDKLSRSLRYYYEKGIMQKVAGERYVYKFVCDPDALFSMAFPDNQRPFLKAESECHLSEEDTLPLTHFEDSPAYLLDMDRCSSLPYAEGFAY
sequence,measurement,setting,value
GCACTC,binding signal,[1],"1.29 fold enrichment (6-mer frequency, TF over GST control)"
same,binding signal,[2],"1.5 fold enrichment (6-mer frequency, TF over GST control)"
same,binding signal,[3],"1.32 fold enrichment (6-mer frequency, TF over GST control)"
same,binding signal,[4],"1.31 fold enrichment (6-mer frequency, TF over GST control)"
same,binding signal,[5],"1.33 fold enrichment (6-mer frequency, TF over GST control)"
same,binding signal,[6],"1.37 fold enrichment (6-mer frequency, TF over GST control)"
same,binding signal,[7],"1.35 fold enrichment (6-mer frequency, TF over GST control)"
same,binding signal,[8],"1.35 fold enrichment (6-mer frequency, TF over GST control)"
same,binding signal,[9],"1.28 fold enrichment (6-mer frequency, TF over GST control)"
same,binding signal,[10],"1.31 fold enrichment (6-mer frequency, TF over GST control)"
same,binding signal,[11],"1.38 fold enrichment (6-mer frequency, TF over GST control)"
same,binding signal,[12],"1.06 fold enrichment (6-mer frequency, TF over GST control)"
same,binding signal,[13],"1.25 fold enrichment (6-mer frequency, TF over GST control)"
same,binding signal,[14],"1.31 fold enrichment (6-mer frequency, TF over GST control)"
same,binding signal,[15],"1.33 fold enrichment (6-mer frequency, TF over GST control)"
same,binding signal,[16],"1.36 fold enrichment (6-mer frequency, TF over GST control)"
same,binding signal,[17],"1.41 fold enrichment (6-mer frequency, TF over GST control)"
same,binding signal,[18],"1.33 fold enrichment (6-mer frequency, TF over GST control)"
